Assay outcomes deposited in PubChem by National Center for Advancing Translational Sciences (NCATS).
Shown is part of a subset that was picked to be rich in hits.
SARS PLpro yeast = inhibitors of SARS-CoV papain-like protease in yeast; S. cerevisiae expressing SARS-CoV PLpro, growth rescue; Potency, µM (titrated, usually from 32.9 µM), most hits filed as activators; 330,000 tested, 0.19% active; AID 485353; note: nearly all actives have a fitted effect of over 55% in size
Shiga inhibitor = inhibitors of Shiga toxin in Vero cells; Vero cells, Shiga toxin protein synthesis inhibition reporter; inhibition, % at 38.7 µM; 290,000 tested, 9.2% active; AID 2315; in the data active = inhibition mostly above about 28%, no sharp cut-off; inactive = mostly below about 43%
Tb PYK inh = T. brucei pyruvate kinase inhibition. Q57TT1. Potency, µM (top dose mostly 76.8 µM), actives largely listed as inhibitors. TbPYK enzyme, Kinase-Glo Plus ATP luminescence, 45 min. 410,000 tested, 0.12% active. AID 624173; active = well fitted curve in the direction sought with a large enough effect; inconclusive = small, poorly fitted or top-dose-only effect, or another doubt; inactive = no such curve, though single readings can be large; an effect the other way counts as inactive or inconclusive; note: nearly all actives have a fitted effect of over 50% in size
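Luminescence from Kinase-Glo Plus, added after a 45-minute room-temperature reaction, served as the end-point read-out. The enzyme and substrate were preincubated with compound before ADP (130 uM final) initiated turnover. Concentration-effect curves came from normalized qHTS data.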
CHX counter = counter-screen hit for Shiga toxin inhibitors, cycloheximide. cell reporter, cycloheximide protein synthesis inhibition counterscreen. max response, %. 300,000 tested, 12% active; in the data active = max response mostly above about 13%, no sharp cut-off; inactive = mostly below about 14%; note: read at 38.3 µM for the half of the compounds with a filed dose
LmPK inhibitor = LmPK (Leishmania mexicana) enzyme inhibition. Q27686. purified LmPK, Kinase-Glo ATP luminescence, 1 h. Potency, µM (top dose mostly 57.5 µM), actives largely listed as inhibitors. 290,000 tested, 0.37% active; active = well fitted curve in the direction sought with a large enough effect; inconclusive = small, poorly fitted or top-dose-only effect, or another doubt; inactive = no such curve, though single readings can be large; an effect the other way counts as inactive or inconclusive
Target sequence (Q27686 whole entry, looked up): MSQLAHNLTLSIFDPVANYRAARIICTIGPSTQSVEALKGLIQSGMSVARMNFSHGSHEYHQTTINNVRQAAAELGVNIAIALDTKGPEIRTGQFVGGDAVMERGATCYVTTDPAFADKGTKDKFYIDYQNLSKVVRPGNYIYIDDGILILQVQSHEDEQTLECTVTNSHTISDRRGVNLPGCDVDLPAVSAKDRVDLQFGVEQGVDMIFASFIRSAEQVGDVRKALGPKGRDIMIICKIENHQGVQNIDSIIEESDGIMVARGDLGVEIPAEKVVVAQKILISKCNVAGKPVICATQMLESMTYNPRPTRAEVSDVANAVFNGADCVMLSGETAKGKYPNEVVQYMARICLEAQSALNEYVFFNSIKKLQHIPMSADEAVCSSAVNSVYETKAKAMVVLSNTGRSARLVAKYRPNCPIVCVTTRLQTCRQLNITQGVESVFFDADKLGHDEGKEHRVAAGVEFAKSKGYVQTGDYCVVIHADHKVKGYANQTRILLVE
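0.1 nM LmPK, 0.5 mM PEP, 0.1 mM ADP; 50 mM imidazole pH 7.2, 7 mM MgCl2, 50 mM KCl; 1 h RT. Kinase-Glo luminescence readout, normalized to no-enzyme (full inhibition) and uninhibited wells.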
NS1 inh = inhibitors of influenza NS1 protein function; Potency, µM (top dose mostly 46.1 µM); 270,000 tested, 0.4% active; AID 2326; note: actives are rising curves; nearly all actives have a fitted effect of over 50% in size
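S. cerevisiae expressing influenza A NS1, grown in glucose, washed, then diluted 1:100 into pH 6.0 -URA galactose medium with 23 nl compound. Growth recovery read as OD600; NS1-free strain serves as control.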
Large screens that a line does not name were inactive. Unless noted, calls come from the whole dose curve.

O=C(O)CNC(=O)c1ccccc1I	none (no result: SARS PLpro yeast, LmPK inhibitor, NS1 inh)
COc1cccc(OCc2cc(C(=O)N(C)C3CC(C)(C)NC(C)(C)C3)no2)c1	none
O=C(CSc1nc(-c2ccccc2Cl)ns1)Nc1ccc2c(c1)OCO2	CHX counter 15.2
Cc1ccsc1C(=O)Nc1ccc(C(=O)O)cc1	LmPK inhibitor 14µM
CC(C)(C)CC(=O)Nc1cccc(-c2cn3cccnc3n2)c1	Shiga inhibitor 87, CHX counter 38
CCCCCCCCN1C(=O)[C@H](CC(=O)N2CCN(C(=O)c3ccco3)CC2)C[C@@]2(C(=O)OCC)CCCC=C12	none (no result: SARS PLpro yeast, Shiga inhibitor, CHX counter, LmPK inhibitor, NS1 inh)
CC1CN/C(=C\C(=O)c2ccc(Cl)cc2)C(=O)N1 (stereo not drawn)	CHX counter 25.2
CC(C)=CC(=O)Nc1nnc(C)s1	Shiga inhibitor 25, CHX counter 16
COc1ccc2c(c1)N(CC[C@H]1CCCCN1C)c1ccccc1S2	none (no result: SARS PLpro yeast, Shiga inhibitor, Tb PYK inh, CHX counter, LmPK inhibitor)
COc1cccc(-c2nc(-c3ccccc3)nc(N3CCN(C)CC3)c2C#N)c1	none (no result: NS1 inh)
O=C(CSc1nnc(-c2cccs2)n1Cc1ccco1)Nc1ccc2c(c1)OCO2	none
c1ccc(-c2nnc(-c3ccccc3)nn2)cc1	Shiga inhibitor 91, Tb PYK inh inconclusive, CHX counter 51, LmPK inhibitor inconclusive
Cn1c(NC(=O)c2ccc(Cl)cc2Cl)cc(=O)n(C)c1=O	none
Cc1ccc(Nc2ncccc2C(N)=O)cc1	Shiga inhibitor 119, CHX counter 94, NS1 inh inconclusive
O=C(Cn1c(=O)n(Cc2ccc(C(=O)NCc3ccccc3Cl)cc2)c(=O)c2ccccc21)Nc1ccc(F)c(Cl)c1	none (no result: SARS PLpro yeast, Shiga inhibitor, CHX counter, LmPK inhibitor, NS1 inh)
COc1ccc2cc(C(=O)NCc3ccco3)c(=O)oc2c1	Shiga inhibitor 60, CHX counter 33
O=C(CCSc1ccccc1)N1CCOCC1	Shiga inhibitor 80, CHX counter 35
Cc1ccc(C(=O)NNC(=O)Cn2ccc(C(F)(F)F)n2)o1	none (no result: Shiga inhibitor, CHX counter, LmPK inhibitor, NS1 inh)
O=C(CSc1ccc(-c2ccco2)nn1)N1CCCCCC1	Shiga inhibitor 51 (no result: NS1 inh)
COC(=O)N1C(=O)[C@](c2ccccc2)(C2CCCCC2)N1C(=O)OC	none
NC(N)=N/N=C/c1ccccc1OC(F)F	none (no result: NS1 inh)
COc1cccc(NC(=O)CSC2=Nc3ccccc3N=C(c3ccc(F)cc3)C2)c1	none (no result: SARS PLpro yeast, Shiga inhibitor, CHX counter, LmPK inhibitor, NS1 inh)
O=C(CSc1nc(-c2ccccc2)nc2c1Cc1ccccc1O2)N1CCCCC1	none (no result: SARS PLpro yeast, Shiga inhibitor, CHX counter, LmPK inhibitor, NS1 inh)
O=C(NN1C(=O)c2ccccc2NC1c1ccccn1)c1ccccc1 (stereo not drawn)	Shiga inhibitor 24, CHX counter 13
CC1(C)Cc2nc3sc4c(=O)n(CC(=O)NCc5ccco5)cnc4c3cc2CO1	Shiga inhibitor 69, CHX counter 26
CCNS(=O)(=O)c1ccc(NC(=S)NCC2CCCO2)cc1 (stereo not drawn)	none
CC1(C)Cc2nc3oc4c(=O)n(CC(=O)Nc5ccccc5)cnc4c3cc2CO1	none
COC(=O)c1c(C)nc(C)c(C(=O)OC)c1-c1ccccc1[N+](=O)[O-]	none (no result: SARS PLpro yeast, Tb PYK inh, LmPK inhibitor, NS1 inh)
Oc1ccccc1N=Nc1ccccc1O	Shiga inhibitor 194, CHX counter 94 (no result: NS1 inh)
CC(=O)Nc1ccc(-c2nnc(SCC(=O)Nc3ccc4c(c3)oc3ccccc34)n2C)cc1	CHX counter 16
COc1ccc(-c2noc(C3CCCN(C(=O)Nc4ccccc4F)C3)n2)cc1 (stereo not drawn)	CHX counter 38
COCCN(CCOC)Cc1c(O)ccc2c1O/C(=C\c1ccc(C)o1)C2=O	none
CN(C)c1ccc(/C=C2\SC(=S)N(Nc3ncc(C(F)(F)F)cc3Cl)C2=O)cc1	none
COCc1cc(C)nc(SCC(=O)Nc2ccc(C)c(C)c2)c1C#N	Shiga inhibitor 98, CHX counter 44
CCOC(=O)c1sc(NC(=O)Cc2c(F)cccc2Cl)nc1C	Shiga inhibitor 75, CHX counter 30 (no result: NS1 inh)
COc1cccc(-c2nnc(-c3ccco3)o2)c1	Shiga inhibitor active, CHX counter 60, LmPK inhibitor inconclusive
COc1ccc2c(c1)CC/C2=N\OC(=O)c1ccccc1C	Shiga inhibitor 134.8, CHX counter 50.4 (no result: NS1 inh)
CC1=C(C(=O)N2CCOCC2)CC(CC(=O)NCCN2CCOCC2)C(=O)N1Cc1ccccc1 (stereo not drawn)	none (no result: SARS PLpro yeast, Shiga inhibitor, CHX counter, LmPK inhibitor, NS1 inh)
Cc1ccc(C(=O)NCCC(=O)N2CCC3(CC2)NCCc2[nH]cnc23)cc1C	CHX counter 11.4
O=C1/C(=C/c2cccnc2)CC/C1=C\c1cccnc1	CHX counter 62.9 (no result: NS1 inh)
